Laboratory results as given in the supplement of paper PMC11732987, “Enantioselective OTUD7B fragment discovery through chemoproteomics screening and high-throughput optimisation” (Communications Chemistry, 2025).

What was measured:
Test in all cases: log2 ratio of Biotin-Ahx-Ub-VS probe labelling (fragment/DMSO); higher = less target engagement (more negative = stronger competition), active = hit call of the paper (q ≤ 0.05, log2 ratio ≤ -1)
Details in all cases: compound concentration: 200 uM; treatment time: 3 h
USP34 = USP34 (UniProt Q70CQ2)
Procedure, shortened: (§1)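 Each value is an average log2 ratio of fragment to vehicle, tested by unpaired t-test. The underlying Spectronaut label-free quantities were global-median-normalised, and only proteins with ≥2 unique peptides were included. Triplicate HEK293T lysate samples (495 µg) were exposed to fragment at 200 µM or vehicle for 3 h, then to Biotin-Ahx-Ub-VS at 0.5 µM final for 1 h, before NeutrAvidin enrichment of labelled DUBs, LysC and trypsin digestion, and diaPASEF LC-MS/MS.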

USP36 = molecular target: T1, USP36 (UniProt Q9P275)
T1 sequence (whole entry): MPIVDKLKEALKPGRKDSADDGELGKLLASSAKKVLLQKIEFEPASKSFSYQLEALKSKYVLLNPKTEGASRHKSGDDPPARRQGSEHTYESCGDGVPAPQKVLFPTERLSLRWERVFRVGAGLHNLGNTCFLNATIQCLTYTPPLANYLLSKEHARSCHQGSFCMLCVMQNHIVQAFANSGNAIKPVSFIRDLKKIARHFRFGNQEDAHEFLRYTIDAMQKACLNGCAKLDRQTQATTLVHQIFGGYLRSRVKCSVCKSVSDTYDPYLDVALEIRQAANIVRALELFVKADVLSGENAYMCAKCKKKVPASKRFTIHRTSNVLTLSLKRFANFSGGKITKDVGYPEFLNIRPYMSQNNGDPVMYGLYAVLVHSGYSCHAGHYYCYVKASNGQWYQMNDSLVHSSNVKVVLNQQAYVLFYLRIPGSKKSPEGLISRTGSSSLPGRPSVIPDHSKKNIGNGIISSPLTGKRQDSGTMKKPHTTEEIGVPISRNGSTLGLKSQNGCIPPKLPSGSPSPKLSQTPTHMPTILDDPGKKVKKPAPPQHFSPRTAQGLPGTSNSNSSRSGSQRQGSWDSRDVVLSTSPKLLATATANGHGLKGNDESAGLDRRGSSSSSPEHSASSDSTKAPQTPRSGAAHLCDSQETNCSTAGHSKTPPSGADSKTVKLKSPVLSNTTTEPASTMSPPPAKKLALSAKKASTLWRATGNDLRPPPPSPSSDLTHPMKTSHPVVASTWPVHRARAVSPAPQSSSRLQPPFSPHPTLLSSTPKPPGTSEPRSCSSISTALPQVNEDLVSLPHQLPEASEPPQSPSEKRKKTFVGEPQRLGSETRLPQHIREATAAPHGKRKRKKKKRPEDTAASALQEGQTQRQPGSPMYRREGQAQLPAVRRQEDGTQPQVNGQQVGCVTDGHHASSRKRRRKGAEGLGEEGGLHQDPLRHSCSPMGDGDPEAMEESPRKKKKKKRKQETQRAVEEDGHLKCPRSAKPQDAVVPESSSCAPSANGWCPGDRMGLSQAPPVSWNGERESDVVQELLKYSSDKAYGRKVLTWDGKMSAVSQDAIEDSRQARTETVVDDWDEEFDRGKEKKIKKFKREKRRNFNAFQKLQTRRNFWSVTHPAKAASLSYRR
Procedure, shortened: as §1

USP38 = molecular target: T2, USP38 (UniProt Q8NB14)
T2 sequence (whole entry): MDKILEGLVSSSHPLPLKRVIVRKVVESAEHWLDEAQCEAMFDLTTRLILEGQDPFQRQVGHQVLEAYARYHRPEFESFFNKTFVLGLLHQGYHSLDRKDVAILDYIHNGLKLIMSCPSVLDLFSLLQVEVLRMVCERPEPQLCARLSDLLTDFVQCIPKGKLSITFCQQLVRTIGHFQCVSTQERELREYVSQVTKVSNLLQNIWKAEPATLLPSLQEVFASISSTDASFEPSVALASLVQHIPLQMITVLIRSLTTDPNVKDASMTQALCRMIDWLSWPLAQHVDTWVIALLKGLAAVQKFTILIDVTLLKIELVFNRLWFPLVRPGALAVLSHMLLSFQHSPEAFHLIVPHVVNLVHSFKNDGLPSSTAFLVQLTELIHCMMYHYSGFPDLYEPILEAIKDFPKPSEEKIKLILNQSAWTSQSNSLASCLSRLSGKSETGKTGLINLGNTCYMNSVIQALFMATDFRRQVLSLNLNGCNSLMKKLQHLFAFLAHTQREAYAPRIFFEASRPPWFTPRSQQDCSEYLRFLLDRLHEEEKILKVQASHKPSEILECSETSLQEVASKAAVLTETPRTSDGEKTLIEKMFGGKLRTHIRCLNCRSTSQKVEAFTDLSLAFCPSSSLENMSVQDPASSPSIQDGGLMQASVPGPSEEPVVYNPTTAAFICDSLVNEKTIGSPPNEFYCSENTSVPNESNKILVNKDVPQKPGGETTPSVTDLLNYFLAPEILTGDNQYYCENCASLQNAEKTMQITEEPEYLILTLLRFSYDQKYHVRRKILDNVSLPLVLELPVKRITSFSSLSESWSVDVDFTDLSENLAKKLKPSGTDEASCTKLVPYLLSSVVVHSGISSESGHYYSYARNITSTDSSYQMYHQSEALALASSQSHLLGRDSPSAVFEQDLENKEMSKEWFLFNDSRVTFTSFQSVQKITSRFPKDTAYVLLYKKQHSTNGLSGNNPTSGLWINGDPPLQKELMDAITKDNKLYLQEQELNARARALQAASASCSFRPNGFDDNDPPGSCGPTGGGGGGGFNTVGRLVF
Procedure, shortened: as §1

USP39 = molecular target: T3, USP39 (UniProt Q53GS9)
T3 sequence (whole entry): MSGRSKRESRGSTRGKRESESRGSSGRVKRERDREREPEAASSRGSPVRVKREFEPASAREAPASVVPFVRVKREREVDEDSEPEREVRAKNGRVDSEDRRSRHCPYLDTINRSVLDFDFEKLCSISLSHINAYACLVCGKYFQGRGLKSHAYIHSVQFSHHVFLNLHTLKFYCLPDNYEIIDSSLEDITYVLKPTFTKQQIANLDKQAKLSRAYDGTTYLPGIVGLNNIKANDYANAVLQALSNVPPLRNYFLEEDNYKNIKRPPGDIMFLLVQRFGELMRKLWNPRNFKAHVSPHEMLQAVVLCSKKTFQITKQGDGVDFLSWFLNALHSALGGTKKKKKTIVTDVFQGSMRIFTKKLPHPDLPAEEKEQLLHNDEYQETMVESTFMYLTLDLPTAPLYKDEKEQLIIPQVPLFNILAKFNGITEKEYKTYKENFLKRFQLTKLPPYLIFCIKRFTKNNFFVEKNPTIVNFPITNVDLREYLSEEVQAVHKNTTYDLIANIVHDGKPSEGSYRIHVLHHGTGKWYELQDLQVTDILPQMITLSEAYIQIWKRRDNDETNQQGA
Procedure, shortened: as §1

USP4 = molecular target: T4, USP4 (UniProt Q13107)
T4 sequence (whole entry): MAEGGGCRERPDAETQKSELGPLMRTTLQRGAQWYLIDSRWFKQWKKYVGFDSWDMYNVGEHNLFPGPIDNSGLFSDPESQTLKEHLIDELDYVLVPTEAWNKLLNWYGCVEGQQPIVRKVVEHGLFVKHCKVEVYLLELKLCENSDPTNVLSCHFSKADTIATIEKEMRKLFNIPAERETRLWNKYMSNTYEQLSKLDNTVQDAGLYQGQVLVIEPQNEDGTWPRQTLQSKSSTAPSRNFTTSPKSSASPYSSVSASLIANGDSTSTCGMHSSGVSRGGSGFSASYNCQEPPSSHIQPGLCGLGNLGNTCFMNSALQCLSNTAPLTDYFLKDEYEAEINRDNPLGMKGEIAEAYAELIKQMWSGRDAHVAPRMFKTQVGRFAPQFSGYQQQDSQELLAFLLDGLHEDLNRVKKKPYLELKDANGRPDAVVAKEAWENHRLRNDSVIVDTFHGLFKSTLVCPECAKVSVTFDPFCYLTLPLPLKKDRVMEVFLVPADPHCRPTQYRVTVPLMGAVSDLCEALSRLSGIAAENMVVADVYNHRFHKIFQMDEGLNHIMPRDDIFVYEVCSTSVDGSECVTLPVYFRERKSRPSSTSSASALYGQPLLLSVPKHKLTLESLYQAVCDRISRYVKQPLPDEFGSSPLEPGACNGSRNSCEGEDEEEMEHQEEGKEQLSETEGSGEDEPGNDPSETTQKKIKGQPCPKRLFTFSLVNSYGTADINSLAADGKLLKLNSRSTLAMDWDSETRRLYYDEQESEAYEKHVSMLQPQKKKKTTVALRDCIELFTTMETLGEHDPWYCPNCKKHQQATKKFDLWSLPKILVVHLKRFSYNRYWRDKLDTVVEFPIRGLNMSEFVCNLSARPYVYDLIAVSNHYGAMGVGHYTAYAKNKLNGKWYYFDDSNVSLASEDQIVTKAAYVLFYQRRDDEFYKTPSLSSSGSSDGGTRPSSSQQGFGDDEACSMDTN
Procedure, shortened: as §1

Measured: log2 ratio of Biotin-Ahx-Ub-VS probe labelling

USP34, sequence (Q70CQ2 whole entry, the tested form may be a part): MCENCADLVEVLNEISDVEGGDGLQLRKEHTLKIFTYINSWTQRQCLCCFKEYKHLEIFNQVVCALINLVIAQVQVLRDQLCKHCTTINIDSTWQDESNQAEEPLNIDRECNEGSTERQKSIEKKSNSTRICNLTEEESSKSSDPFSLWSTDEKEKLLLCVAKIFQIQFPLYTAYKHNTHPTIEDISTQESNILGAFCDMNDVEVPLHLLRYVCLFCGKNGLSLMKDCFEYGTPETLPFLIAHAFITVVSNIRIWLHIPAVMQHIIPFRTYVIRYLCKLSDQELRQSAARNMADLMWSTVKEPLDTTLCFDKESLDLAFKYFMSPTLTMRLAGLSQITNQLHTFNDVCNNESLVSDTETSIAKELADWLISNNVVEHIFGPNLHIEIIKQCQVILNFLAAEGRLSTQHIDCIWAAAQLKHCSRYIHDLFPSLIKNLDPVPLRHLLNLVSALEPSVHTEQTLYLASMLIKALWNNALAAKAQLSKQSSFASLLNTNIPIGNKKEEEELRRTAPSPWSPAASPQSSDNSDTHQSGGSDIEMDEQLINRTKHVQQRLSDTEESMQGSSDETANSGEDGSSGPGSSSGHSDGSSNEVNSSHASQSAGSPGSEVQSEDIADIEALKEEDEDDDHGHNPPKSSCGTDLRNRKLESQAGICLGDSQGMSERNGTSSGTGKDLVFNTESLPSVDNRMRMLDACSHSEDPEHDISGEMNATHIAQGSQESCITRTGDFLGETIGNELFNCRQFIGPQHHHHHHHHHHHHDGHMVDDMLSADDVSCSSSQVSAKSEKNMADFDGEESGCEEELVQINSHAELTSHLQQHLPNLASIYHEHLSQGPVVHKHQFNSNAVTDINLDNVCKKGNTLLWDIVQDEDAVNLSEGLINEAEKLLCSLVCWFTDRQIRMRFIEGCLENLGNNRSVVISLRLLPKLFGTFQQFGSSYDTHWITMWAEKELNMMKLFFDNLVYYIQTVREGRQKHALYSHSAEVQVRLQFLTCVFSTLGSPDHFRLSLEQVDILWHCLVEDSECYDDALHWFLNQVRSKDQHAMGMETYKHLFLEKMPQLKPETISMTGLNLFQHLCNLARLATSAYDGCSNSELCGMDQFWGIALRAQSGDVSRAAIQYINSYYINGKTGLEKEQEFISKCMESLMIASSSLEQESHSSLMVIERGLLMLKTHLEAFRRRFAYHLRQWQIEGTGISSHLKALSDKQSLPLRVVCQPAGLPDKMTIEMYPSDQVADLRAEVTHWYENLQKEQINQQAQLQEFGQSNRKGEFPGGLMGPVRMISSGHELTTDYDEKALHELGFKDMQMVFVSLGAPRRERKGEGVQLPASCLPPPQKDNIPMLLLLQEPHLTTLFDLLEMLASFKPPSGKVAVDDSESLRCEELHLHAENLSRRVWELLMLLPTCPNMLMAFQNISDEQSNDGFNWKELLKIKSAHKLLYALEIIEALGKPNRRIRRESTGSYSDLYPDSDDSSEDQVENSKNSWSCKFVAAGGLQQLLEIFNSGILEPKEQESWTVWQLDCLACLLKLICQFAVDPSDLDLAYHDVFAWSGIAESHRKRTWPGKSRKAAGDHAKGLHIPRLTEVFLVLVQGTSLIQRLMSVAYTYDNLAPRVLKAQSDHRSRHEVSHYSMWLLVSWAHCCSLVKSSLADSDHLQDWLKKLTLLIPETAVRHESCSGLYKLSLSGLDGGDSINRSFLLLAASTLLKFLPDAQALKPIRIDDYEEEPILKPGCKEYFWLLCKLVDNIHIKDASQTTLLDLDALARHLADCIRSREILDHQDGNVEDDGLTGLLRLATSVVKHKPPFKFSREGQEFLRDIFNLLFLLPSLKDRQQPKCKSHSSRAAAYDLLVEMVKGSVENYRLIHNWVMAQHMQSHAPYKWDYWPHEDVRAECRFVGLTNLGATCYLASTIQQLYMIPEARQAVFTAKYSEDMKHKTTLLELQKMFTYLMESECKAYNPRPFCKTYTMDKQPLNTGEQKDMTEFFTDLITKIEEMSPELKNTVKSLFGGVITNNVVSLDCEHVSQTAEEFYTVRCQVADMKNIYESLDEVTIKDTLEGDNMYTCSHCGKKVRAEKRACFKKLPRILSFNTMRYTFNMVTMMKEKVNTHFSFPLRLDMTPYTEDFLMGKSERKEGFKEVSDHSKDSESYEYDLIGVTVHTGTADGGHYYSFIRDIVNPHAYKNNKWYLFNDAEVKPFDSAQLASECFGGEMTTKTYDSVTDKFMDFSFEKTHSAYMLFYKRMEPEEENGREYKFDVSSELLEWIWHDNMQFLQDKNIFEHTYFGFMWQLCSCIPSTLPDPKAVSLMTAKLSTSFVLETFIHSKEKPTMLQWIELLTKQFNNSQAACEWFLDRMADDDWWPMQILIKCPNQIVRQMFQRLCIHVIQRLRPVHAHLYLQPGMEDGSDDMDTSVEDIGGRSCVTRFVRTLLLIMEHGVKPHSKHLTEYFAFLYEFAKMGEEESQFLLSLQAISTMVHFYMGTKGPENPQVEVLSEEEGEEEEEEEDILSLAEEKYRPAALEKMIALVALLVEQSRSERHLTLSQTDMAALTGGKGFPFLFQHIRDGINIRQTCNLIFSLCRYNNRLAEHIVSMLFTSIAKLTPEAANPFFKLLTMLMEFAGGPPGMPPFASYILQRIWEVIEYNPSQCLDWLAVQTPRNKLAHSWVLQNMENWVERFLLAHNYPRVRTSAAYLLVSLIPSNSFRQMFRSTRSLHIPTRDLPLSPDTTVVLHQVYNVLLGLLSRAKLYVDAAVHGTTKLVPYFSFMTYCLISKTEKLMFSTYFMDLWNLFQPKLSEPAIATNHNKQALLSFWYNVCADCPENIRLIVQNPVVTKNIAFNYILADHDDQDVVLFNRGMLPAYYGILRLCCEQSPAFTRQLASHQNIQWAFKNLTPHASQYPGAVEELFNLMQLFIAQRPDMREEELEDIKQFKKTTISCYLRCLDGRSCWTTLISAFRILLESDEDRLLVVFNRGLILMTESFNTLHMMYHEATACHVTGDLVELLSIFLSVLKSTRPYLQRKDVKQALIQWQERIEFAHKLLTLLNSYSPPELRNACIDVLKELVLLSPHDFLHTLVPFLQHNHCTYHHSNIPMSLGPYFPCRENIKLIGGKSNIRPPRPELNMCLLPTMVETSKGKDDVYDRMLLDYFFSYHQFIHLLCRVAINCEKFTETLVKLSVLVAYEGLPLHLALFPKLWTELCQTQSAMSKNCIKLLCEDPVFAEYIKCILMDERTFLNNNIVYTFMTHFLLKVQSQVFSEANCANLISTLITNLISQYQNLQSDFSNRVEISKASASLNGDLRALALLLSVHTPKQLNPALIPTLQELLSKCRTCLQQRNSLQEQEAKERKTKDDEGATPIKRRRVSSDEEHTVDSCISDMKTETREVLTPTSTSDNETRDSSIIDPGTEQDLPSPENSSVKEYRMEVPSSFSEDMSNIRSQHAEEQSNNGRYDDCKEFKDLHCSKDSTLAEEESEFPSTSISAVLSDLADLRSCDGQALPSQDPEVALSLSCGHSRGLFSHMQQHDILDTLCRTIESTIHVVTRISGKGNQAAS

Cc1ccc(CN(C)C(=O)CCl)o1
inactive: USP34 -0.0329 | USP36 0.0474 | USP38 -0.0916 | USP39 0.287 | USP4 0.0471
